According to PubChem BioAssay AID430 (Sanford-Burnham Center for Chemical Genomics, 2006):
In all, about 63,000 compounds went through this assay and about 1,100 (1.7%) were called active. Only a selection was taken, and actives are over-represented in it overall. Results with a measured potency or affinity are listed apart. Unmarked numbers belong to inactive results. Cut-off read from the data, not from the text of the source: active = cytotoxicity above about 50%; inactive = the rest.

Assay: HPDE-C7 pancreatic duct cell viability loss – fluorescence, HTS (AID 430);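 note: cells exposed to compound for 48 hours before viability readout; 0% = vehicle and 100% = reference cytotoxic drug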
Conditions: HPDE-C7 pancreatic duct cells viability, at 10 µM, hits give high values
For `COc1ccc(F)cc1CN1CCN(c2cc(C)nc3c4c(C)cc(C)nc4nn23)CC1`, the cytotoxicity was 9.9%. Work on `CCn1c(SCC(=O)N2CCN(c3ccccc3F)CC2)nnc1-c1ccoc1C` yielded a cytotoxicity of -0.9%. In the case of `c1ccc(CN2CCN(c3ncnc4c3[nH]c3ccccc34)CC2)cc1`, the cytotoxicity is reported as 15.2%. `CCCN(CCC)S(=O)(=O)c1ccc(C(=O)Nc2nnc(CSC)o2)cc1` gave a cytotoxicity of 12.6%. Work on `COc1ccccc1S(=O)(=O)Cc1ccc(C(=O)NCCN(C)C)o1` yielded a cytotoxicity of 8%. In the case of `COc1ccccc1-n1cnc2cc(NCc3ccco3)ccc21`, the cytotoxicity is reported as 63.6% (active). `CN(C)/C=c1\sc2c(C#N)cc(C(=O)c3ccc(Br)cc3)n2c1=O` gave a cytotoxicity of -29.6%. Compound `O=C(O)c1cnn2c1NC(c1ccc(F)cc1)CC2C(F)(F)F` (stereo not given) has a cytotoxicity of -9.5%. For `O=C(Nc1nc2ccccc2n1CCN1CCCC1)c1ccc(Cl)cc1`, the cytotoxicity was 59.6% (active). In the case of `CCOC(=O)Nc1cc(=O)c2ccccc2o1`, the cytotoxicity is reported as 53.2% (active). `CC(C)C(=O)Nc1cccc(NC(=O)c2cccnc2)c1` gave a cytotoxicity of -3.2%. `Cc1ccc2ncccc2c1NS(=O)(=O)c1ccccc1` showed a cytotoxicity of -17.3%. With `CC(C)(C)NC(=O)CSc1nnc(-c2ccco2)n1Cc1ccco1` the cytotoxicity was -15.8%. `CC(NC(=O)NC1CCCCC1)C(c1cccs1)N1CCOCC1` (stereo not given) showed a cytotoxicity of -7.5%. In the case of `CCCCS(=O)(=O)/C=C\C=C/S(=O)(=O)CCCC`, the cytotoxicity is reported as 111% (active). In the case of `Cc1ccc(C)c(Oc2nnnn2-c2ccccc2)c1`, the cytotoxicity is reported as -0.9%. For `O=S1(=O)N=C(Nc2nc3c(s2)CCCC3)c2ccccc21`, the cytotoxicity was -10%. Work on `COCc1cc(C)nc(SCC(=O)NCc2ccco2)c1C#N` yielded a cytotoxicity of 1.9%. Compound `CCOC(=O)N1CCN(c2c(N3CCc4ccccc4C3)c(=O)c2=O)CC1` has a cytotoxicity of -10.2%. Compound `Cn1c(=O)c2c(SC3CCCC3)nc(CC(C)(C)C)nc2n(C)c1=O` has a cytotoxicity of -9%. `COc1cccc(-c2nn3c(-c4ccco4)nnc3s2)c1` showed a cytotoxicity of -0.7%. For `COc1cc(C2Nc3cccc4cccc(c34)N2)cc(OC)c1OC(C)=O`, the cytotoxicity was 72.1% (active). In the case of `Cc1ccc(-c2csc3nnc(SCC(=O)Nc4nsc(-c5ccccc5)n4)n23)cc1`, the cytotoxicity is reported as -4.6%. In the case of `O=C(Nc1nnc(-c2ccccc2Cl)o1)c1ccc(S(=O)(=O)N2CCCCCC2)cc1`, the cytotoxicity is reported as 53.6% (active). In the case of `CCS(=O)(=O)CCSc1nc2ccccc2s1`, the cytotoxicity is reported as -17.4%. With `CCC(C)N(C(=O)Cn1nnc2ccccc21)C(C(=O)NCc1ccco1)c1cccc(OC)c1` (stereo not given) the cytotoxicity was -10.2%. Compound `COCCOC(=O)c1c(C)oc2ccc(NS(=O)(=O)c3ccccc3)cc12` has a cytotoxicity of 12.7%. Compound `O=C(CCCN1CCOCC1)c1ccc2c(c1)OCCO2` has a cytotoxicity of 7.8%. With `O=C(Nc1nnc(CC2=CCCCC2)s1)c1cccs1` the cytotoxicity was 0.5%. In the case of `O=C(NCCc1ccccc1)C1CCCN(S(=O)(=O)c2cccc3nsnc23)C1` (stereo not given), the cytotoxicity is reported as -0.3%. For `CC1=C(C(N)=O)C(c2ccccn2)n2nc(-c3ccccc3Cl)nc2N1` (stereo not given), the cytotoxicity was 13.8%. With `COc1cc(OC)cc(C(=O)Nc2ccc(-c3nc4ccccc4o3)cc2)c1` the cytotoxicity was 74.2% (active). With `CCOc1ccccc1NC(=O)CSc1nnc(CNC(=O)c2ccco2)o1` the cytotoxicity was 6.4%. With `Cc1nc(-c2cn[nH]c2)c2cc(C)oc2n1` the cytotoxicity was 1.2%. With `Cc1cc(C)c2nc(N3CCCN(C(=O)c4cnccn4)CC3)c(C#N)cc2c1` the cytotoxicity was -0.7%. `CCN(CC)C(=O)CSc1nnc(-c2ccccc2)n1N` showed a cytotoxicity of -1.9%. In the case of `CC(C)(C)c1ccc(C(O)CCCN2CCC(C(O)(c3ccccc3)c3ccccc3)CC2)cc1` (stereo not given), the cytotoxicity is reported as 118% (active). Work on `CCc1nc2ccccc2c(NC(=O)CN2CCC(C)CC2)c1C` yielded a cytotoxicity of 8.8%. `CCC(NC(C)C)C(O)c1ccc(O)c(O)c1` (stereo not given) gave a cytotoxicity of 15.3%. `COc1ccc(CNC(=O)C2CCCN(S(=O)(=O)c3cnc[nH]3)C2)cc1` (stereo not given) gave a cytotoxicity of -4.6%. `Cc1noc(C)c1CSCC(=O)OCC(=O)Nc1sccc1C#N` gave a cytotoxicity of 6.1%. Work on `CCOc1ccccc1NC(=O)CSc1nccn1-c1ccccc1` yielded a cytotoxicity of -12.5%. With `CCOC(=O)C1CCCN(C2CC(=O)N(c3ccc(C)c(C)c3)C2=O)C1` (stereo not given) the cytotoxicity was -3.2%. Compound `CCN1C(=O)c2cccc3c(NC(=O)c4ccc(S(=O)(=O)N(C)C)cc4)ccc1c23` has a cytotoxicity of -24.8%. Work on `COC(=O)c1ccc(OC(=O)c2ccco2)cc1` yielded a cytotoxicity of -14.5%. `COc1ccc(C2CC(=O)N3C(=C2C#N)SCC3(O)c2ccccc2)cc1` (stereo not given) gave a cytotoxicity of 10.4%. Compound `Cc1ccc(NC(=O)Cn2c(=O)n(Cc3ccco3)c(=N)c3c4c(sc32)COC(C)(C)C4)cc1` has a cytotoxicity of 24.6%. In the case of `COc1ccc(CNC(=O)C2CCN(S(=O)(=O)c3cccc4cccnc34)CC2)cc1`, the cytotoxicity is reported as 2%. `Cc1occc1C(=O)Nc1cccnc1` gave a cytotoxicity of -15.1%. Work on `COc1ccc(C(C#N)Nc2ccccc2OC)cc1` (stereo not given) yielded a cytotoxicity of -4.6%. Compound `COc1ccc(-c2nnc(NC(=O)C(C)C)o2)cc1` has a cytotoxicity of -7.7%. `c1ccc(-c2cc(N3CCCCC3)ncn2)cc1` showed a cytotoxicity of -3.8%. With `Cc1cc(=O)oc2cc(OCC(=O)N3CCc4ccccc4C3)ccc12` the cytotoxicity was -25.1%. `COc1ccc(-n2nnnc2-c2cccnc2)cc1` showed a cytotoxicity of -6.7%. In the case of `Cc1cc(C)c(C#N)c(SCS(=O)c2ccc(C(C)(C)C)cc2)n1` (stereo not given), the cytotoxicity is reported as -4.8%. In the case of `O=C(Nc1ccc2c(c1)OCO2)C(c1ccc(Cl)cc1)N1CCC2(CC1)OCCO2` (stereo not given), the cytotoxicity is reported as 4.2%. `COc1ccccc1Cn1c(=O)c2ccccc2n2c(SCC(=O)N3CCCCC3)nnc12` showed a cytotoxicity of -4.5%. In the case of `Cc1cc2c(cc(C(=O)OCC(=O)NCc3cccs3)n2C(C)C)o1`, the cytotoxicity is reported as 57.6% (active). With `COc1ccc(CCNC(=O)Cn2c(-c3nonc3N)nc3ccccc32)cc1OC` the cytotoxicity was 6.6%. `CCN(CC)c1ccc2c(C)c(CN3CCOCC3)c(=O)oc2c1` showed a cytotoxicity of 24.1%. With `O=C(O)CCC(=O)Nc1ccc(C(=O)OC2CCCCC2)cc1` the cytotoxicity was -4.7%. For `CCCCOc1ccc(S(=O)(=O)Nc2cccnc2)cc1`, the cytotoxicity was -5.2%. For `COC(=O)CSc1nc(-c2cccs2)ccc1C#N`, the cytotoxicity was 29.9%. For `Nc1ccc(-n2c(N)c(C(=O)NCc3ccc4c(c3)OCO4)c3nc4ccccc4nc32)cc1`, the cytotoxicity was 26.7%. For `CCOc1ccc(N(CC(=O)Nc2ccc(C)cc2)S(=O)(=O)c2c(C)noc2C)cc1`, the cytotoxicity was 1.8%. In the case of `CN1CCN(c2nc(Nc3cccc(C(F)(F)F)c3)nc(N3CCOCC3)n2)CC1`, the cytotoxicity is reported as 65.4% (active). Compound `Cc1ccc2nc(-c3ccccn3)cc(C(=O)N3CCN(c4ncccn4)CC3)c2c1` has a cytotoxicity of 8.9%. Compound `O=C(Nc1cccnc1)c1ccc(COc2ccccc2Br)o1` has a cytotoxicity of 23.7%. `Nc1nc(F)nc2c1ncn2[C@@H]1O[C@H](CO)[C@@H](O)[C@@H]1O` gave a cytotoxicity of 13.2%. For `COc1ccc(CNC(=O)CSc2nnc(-c3ccc(NC(C)=O)cc3)n2C)cc1`, the cytotoxicity was -3.1%. With `Cc1ccc(-n2cc(-c3ccccc3)[nH]c2=O)cc1F` the cytotoxicity was -20.5%. `Cc1ccc(SCc2[nH]nc3c2C(c2ccc(C)o2)C(C#N)=C(N)O3)cc1` (stereo not given) showed a cytotoxicity of 44.5%. With `COc1cc(C(=O)NCCc2ccc(S(N)(=O)=O)cc2)cc(OC)c1OC` the cytotoxicity was 3.4%. For `CC(C)(C)c1ccc(C(=O)CCCSC2=C(C#N)C(c3ccco3)C3=C(CCCC3=O)N2)cc1` (stereo not given), the cytotoxicity was 38.2%. Compound `OC(COc1c(Cl)cc(Cl)cc1Cl)CN1CCCCC1` (stereo not given) has a cytotoxicity of 7.4%. `CCOC(=O)N1CCN(CC(O)COc2ccccc2C(C)C)CC1` (stereo not given) showed a cytotoxicity of -6%. `CC(=O)Oc1cccc2c1C(=O)c1c(OC(C)=O)cc(C(=O)O)cc1C2=O` showed a cytotoxicity of 25.5%. In the case of `O=C(c1ccc(COc2ccc(Cl)cc2)o1)N1CCN(Cc2ccc3c(c2)OCO3)CC1`, the cytotoxicity is reported as 69.1% (active). Compound `c1cncc(Nc2nc(-c3ccncc3)cs2)c1` has a cytotoxicity of -3.1%. In the case of `Cc1cccc(NC(=O)Cn2c(C)c(C#N)c3ccccc32)c1C`, the cytotoxicity is reported as -4.9%. Compound `Cc1cnc(-c2nnc(N(C)C(=O)C3CCCO3)s2)cn1` (stereo not given) has a cytotoxicity of -5.4%. With `N#CC1=C(SCC(=O)NC23CC4CC(CC(C4)C2)C3)NC(=O)C(C#N)C12CCCCC2` (stereo not given) the cytotoxicity was 49.7%. With `N#CC1=C(N)C(C#N)(C#N)[C@H](c2ccncc2)[C@H]2CC3(CC=C12)OCCO3` the cytotoxicity was -12.1%. Compound `CCOC(=O)C1CCN(C(=O)c2ccc(SC)cc2OC)CC1` has a cytotoxicity of -4.9%. `COc1ccc(-n2nc(C(=O)NCc3ccco3)c3c4ccccc4n(C)c3c2=O)cc1Cl` showed a cytotoxicity of 2.9%. Work on `Nn1c(-c2cccs2)nc2sc3c(c2c1=O)CCCC3` yielded a cytotoxicity of -1.4%. For `CC(C)c1nnc(NC(=O)c2c(O)c3cccc4c3n(c2=O)CCC4)s1`, the cytotoxicity was 46.3%. With `O=c1nc2n(c3ccccc13)Cc1ccccc1-2` the cytotoxicity was -1.4%. In the case of `C=CCOc1nc2c(c(=O)n(C)c(=O)n2C)n1Cc1ccc(Cl)cc1`, the cytotoxicity is reported as 59.6% (active). Work on `Cc1cccc(C)c1-n1nnnc1S(=O)(=O)Cc1ccccc1Cl` yielded a cytotoxicity of 1%. Work on `Cc1nn(-c2ccccc2)c2c1C1(C(=O)N(C)c3ccccc31)N(c1ccccc1)C(=O)N2` (stereo not given) yielded a cytotoxicity of -21.2%. `CCOC(=O)CC12CN3CN(C1)CC(CC(=O)OCC)(C3)C2=O` showed a cytotoxicity of -0.6%. Work on `COC(=O)c1ccc2c(c1)N(Cc1nc(-c3ccc(Cl)cc3)oc1C)C(=O)C1CCCN21` (stereo not given) yielded a cytotoxicity of -1.4%. With `CCOc1ccc(OCC)c(NC(=O)CCn2cccc2)c1` the cytotoxicity was 7.1%. Work on `Cc1ccc(S(=O)(=O)N(CC(=O)O)Cc2ccccc2)cc1` yielded a cytotoxicity of -7.6%. Work on `CCOCCOC(=O)C1=C(C)N(C)C(=O)NC1c1ccccc1Cl` (stereo not given) yielded a cytotoxicity of -0.5%. Work on `COc1ccc(C2=CC(c3ccc(F)cc3)n3nnnc3N2)cc1` (stereo not given) yielded a cytotoxicity of -4%. In the case of `C/C(NCCN1CCOCC1)=C(\C#N)C(N)=O`, the cytotoxicity is reported as -5.5%. With `O=C(CSc1nnc(-c2ccccc2)o1)n1c2c(c3ccccc31)CCCC2` the cytotoxicity was 53.3% (active). `O=C(Nc1ccon1)c1ccc2c(c1)OCO2` showed a cytotoxicity of -3.5%.
